The list is not random: actives were taken first. Their share in the collection is about 0.93%.
AGP1 TOR yeast: modulators of AGP1-GFP expression in yeast TOR pathway, primary screen, cell-based, multiplex flow cytometry, S. cerevisiae, MLPCN library | 3 h; GFP as percent of DMSO wells | GFP response vs DMSO, % at 10 µM | 320,000 tested, 0.02% active | AID 2066, 2009;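 active = GFP response relative to DMSO above a set limit, near screen average plus 3 SD, cut at about 150% in these data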;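 also: median GFP channel fluorescence of the gated AGP1 strain per well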
MEP2 TOR yeast: modulators of MEP2-GFP levels in yeast, primary screen, S. cerevisiae, multiplex flow cytometry, MLPCN library | S. cerevisiae MEP2-GFP strain, 3 h; 100% = DMSO control level | GFP response vs DMSO, % at 10 µM | 330,000 tested, 0.51% active | AID 2016, 2009;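 active = GFP response versus DMSO above a set limit, roughly screen mean plus 3 SD, cut at about 180% in these data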;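 also: median GFP fluorescence of the barcode-gated MEP2-GFP cells per well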
LAP4-GFP MLPCN: modulators of LAP4-GFP expression in yeast, primary screen, S. cerevisiae, multiplex flow cytometry, MLPCN library; 3 h; median GFP as percent of DMSO wells; AID 2023, 2009; 320,000 tested, 0.34% active; GFP response vs DMSO, % at 10 µM;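 active = GFP response vs DMSO above a set limit, about the screen mean plus 3 SD, cut at about 150% in these data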
CIT2-GFP yeast: modulators of CIT2-GFP expression in yeast, primary screen, S. cerevisiae, GFP fusion, multiplex flow cytometry, MLPCN library; 320,000 tested, 0.065% active; GFP response vs DMSO, % at 10 µM; S. cerevisiae CIT2-GFP strain, 3 h; 100 means same as DMSO wells;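 active = GFP response relative to DMSO above a set limit, near the screen mean plus 3 SD, cut at about 150% in these data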;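 also: ratio of well median GFP fluorescence to mean of DMSO wells on the plate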
RPL19A TOR yeast: RPL19A-GFP expression modulators in yeast, primary screen, cell-based, S. cerevisiae, multiplex flow cytometry, MLPCN; S. cerevisiae RPL19A-GFP strain, 3 h; hits give low values; percent response vs DMSO, % at 10 µM; AID 2025, 2009; 330,000 tested, 0.3% active;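 active = percent response vs DMSO below 50%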;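 also: median channel GFP fluorescence of the barcoded RPL19A-GFP strain; ratio of sample median GFP to plate DMSO average so 100% = DMSO; lower means less RPL19A-GFP as with rapamycin TOR inhibition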
LAP4-GFP pick2: LAP4-GFP expression modulators in yeast, confirmation, cell-based, second cherry pick, flow cytometry; shares compounds with LAP4-GFP MLPCN; S. cerevisiae LAP4-GFP strain, 3 h; GFP response vs DMSO, % at 10 µM; 590 tested, 20% active; AID 2621, 2010;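 active = GFP signal as percent of the solvent control above about 150%, meaning raised reporter expression, limit read from the data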;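 also: ratio of well median GFP fluorescence to plate DMSO mean so 100% = DMSO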
MEP2-GFP pick2: modulators of MEP2-GFP levels in yeast, confirmation, S. cerevisiae, flow cytometry GFP, second cherry picks; shares compounds with LAP4-GFP MLPCN; GFP response vs DMSO, % at 10 µM; 590 tested, 10% active; S. cerevisiae MEP2-GFP strain, 3 h;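 active = GFP signal above 150% of the solvent control wells, that is a rise of more than half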;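 also: median channel GFP fluorescence of all gated yeast cells per well; ratio of median GFP to plate DMSO average so 100% = DMSO level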
RPL19A-GFP pick2: RPL19A-GFP modulators in TOR pathway yeast, confirmation, cell-based, S. cerevisiae, flow cytometry, second cherry pick; S. cerevisiae RPL19A-GFP strain, 3 h; hits give low values; 100% means same as DMSO wells; AID 2623, 2010; GFP response vs DMSO, % at 10 µM; 590 tested, 3% active; shares compounds with LAP4-GFP MLPCN;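 active = under 65% GFP response relative to DMSO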;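 also: median GFP channel fluorescence per well over the all cells gate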
CIT2-GFP pick2: modulators of CIT2-GFP expression in yeast, confirmation, flow cytometry, second cherry pick, single plex; shares compounds with LAP4-GFP MLPCN; S. cerevisiae CIT2-GFP strain, 3 h; DMSO control wells read 100%; 590 tested, 8% active; GFP response vs DMSO, % at 10 µM; AID 2624, 2010;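 active = GFP response vs DMSO above about 150%, limit read from the data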;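 also: median green fluorescence per well over all gated yeast cells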
AGP1 GFP CP2: AGP1-GFP expression modulators, hit retest, confirmation, cell-based, flow cytometry, S. cerevisiae, cherry pick set 2; shares compounds with LAP4-GFP MLPCN; S. cerevisiae AGP1-GFP strain, 3 h; percent response vs DMSO, % at 10 µM; 590 tested, under 10 active; AID 2643, 2010;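 active = over 150 percent of DMSO response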;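 also: median GFP channel fluorescence over all cells without mother daughter split; sample median GFP divided by mean DMSO control so 100% equals DMSO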
Yeast autofluor: compound autofluorescence in yeast s288c, dose response, artefact control for yeast TOR pathway GFP screen, s288c strain | shares compounds with LAP4-GFP MLPCN | S. cerevisiae s288c, 520 nm autofluorescence, flow cytometry, 3 h; hits give high values; zero means same as solvent-only cells | fluorescence change (kMESF span) at 33 µM | 610 tested, under 10 active;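 active = fluorescence span over the dose series, or activity score, above about 33, limit read from the data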
Numbers without * were called inactive; [ ] = another dose, or the depositor's remark.

Results for C=CCn1c(C)c(C(C)=O)c(N2CCOCC2)nc1=S ?
AGP1 TOR yeast: 28; MEP2 TOR yeast: 162; LAP4-GFP MLPCN: 93; CIT2-GFP yeast: 106; RPL19A TOR yeast: 65; LAP4-GFP pick2: 99; MEP2-GFP pick2: 98; RPL19A-GFP pick2: 99; CIT2-GFP pick2: 110; AGP1 GFP CP2: 95

What do the screens show for `COCCCNc1nc(N)c([N+](=O)[O-])c(Nc2cc(OC)ccc2OC)n1`?
AGP1 TOR yeast: 106; MEP2 TOR yeast: 96; LAP4-GFP MLPCN: 111; CIT2-GFP yeast: 98; RPL19A TOR yeast: 101

Results for Cc1cc2ccccn2c1C(=O)c1ccc([N+](=O)[O-])o1 ?
AGP1 TOR yeast: 97; MEP2 TOR yeast: 101; LAP4-GFP MLPCN: 218*; CIT2-GFP yeast: 121; RPL19A TOR yeast: 84; Yeast autofluor: 18

What do the screens show for `CCOC(=O)C(NC(=O)c1ccccc1)=C1C=C(C)OC(C)=C1`?
AGP1 TOR yeast: 96; MEP2 TOR yeast: 95; LAP4-GFP MLPCN: 101; CIT2-GFP yeast: 93; RPL19A TOR yeast: 97

How did C=CCOc1ccc(C(=O)/C=C2/C(=O)Nc3ccccc32)cc1 do in these assays?
AGP1 TOR yeast: 105; MEP2 TOR yeast: 106; LAP4-GFP MLPCN: 105; CIT2-GFP yeast: 97; RPL19A TOR yeast: 105; Yeast autofluor: -0.2

What do the screens show for `Cc1cc(C)n(CCN(C)c2nc3nonc3nc2NC2CC2)n1`?
AGP1 TOR yeast: 98; MEP2 TOR yeast: 103; LAP4-GFP MLPCN: 93; CIT2-GFP yeast: 106; RPL19A TOR yeast: 102

Results for Cc1cccc(N=C2NC(=O)/C(=C/C=C/c3ccco3)S2)c1C ?
AGP1 TOR yeast: 91; MEP2 TOR yeast: 100; LAP4-GFP MLPCN: 162*; CIT2-GFP yeast: 112; RPL19A TOR yeast: 96; LAP4-GFP pick2: 190*; MEP2-GFP pick2: 122; RPL19A-GFP pick2: 112; CIT2-GFP pick2: 118; AGP1 GFP CP2: 98; Yeast autofluor: 3.4

How did CCOC(=O)C(C(=O)OCC)c1cc(Br)c2noc3c2c1C(=O)c1ccccc1-3 do in these assays?
AGP1 TOR yeast: 86; MEP2 TOR yeast: 111; LAP4-GFP MLPCN: 143; CIT2-GFP yeast: 89; RPL19A TOR yeast: 93

Results for Cc1ccc(NN2C(=O)C=C(c3ccc(Cl)cc3)C2=O)cc1 ?
AGP1 TOR yeast: 74; MEP2 TOR yeast: 98; LAP4-GFP MLPCN: 203*; CIT2-GFP yeast: 78; RPL19A TOR yeast: 54; Yeast autofluor: 1.9

Results for COc1ccc(NC(=O)CC(=O)Nc2ccc(OC)cc2OC)c(OC)c1 ?
AGP1 TOR yeast: 105; MEP2 TOR yeast: 105; LAP4-GFP MLPCN: 104; CIT2-GFP yeast: 105; RPL19A TOR yeast: 103

How did O=C(NCC(c1ccco1)N1CCc2ccccc2C1)c1cccc(Br)c1 (stereo unspecified) do in these assays?
AGP1 TOR yeast: 114; MEP2 TOR yeast: 102; LAP4-GFP MLPCN: 105; CIT2-GFP yeast: 104; RPL19A TOR yeast: 104

How did C[C@H](NC(=O)c1ncn(Cc2ccccc2)c1C(=O)N[C@@H](C)c1ccccc1)c1ccccc1 do in these assays?
AGP1 TOR yeast: 97; MEP2 TOR yeast: 99; LAP4-GFP MLPCN: 94; CIT2-GFP yeast: 93; RPL19A TOR yeast: 96

Results for O=C1C=CC(=O)N1Cc1ccccc1 ?
AGP1 TOR yeast: 81; MEP2 TOR yeast: 91; LAP4-GFP MLPCN: 159*; CIT2-GFP yeast: 72; RPL19A TOR yeast: 94; LAP4-GFP pick2: 114; MEP2-GFP pick2: 129; RPL19A-GFP pick2: 105; CIT2-GFP pick2: 124; AGP1 GFP CP2: 106

What do the screens show for `COc1ccc(N2C(=O)C(Cl)=C(Oc3cccc(OC)c3)C2=O)cc1`?
AGP1 TOR yeast: 75; MEP2 TOR yeast: 83; LAP4-GFP MLPCN: 198*; CIT2-GFP yeast: 102; RPL19A TOR yeast: 71; Yeast autofluor: 1.1

Results for O=C(/C=C/c1ccccc1Cl)c1ccccc(=O)c1O ?
AGP1 TOR yeast: 33; MEP2 TOR yeast: 160; LAP4-GFP MLPCN: 146; CIT2-GFP yeast: 95; RPL19A TOR yeast: 63; LAP4-GFP pick2: 162*; MEP2-GFP pick2: 222*; RPL19A-GFP pick2: 76; CIT2-GFP pick2: 145; AGP1 GFP CP2: 77; Yeast autofluor: 16

Results for CCC(=O)NC(c1ccc(C)cc1)c1cc(Cl)c2cccnc2c1O (stereo unspecified) ?
AGP1 TOR yeast: 89; MEP2 TOR yeast: 94; LAP4-GFP MLPCN: 91; CIT2-GFP yeast: 89; RPL19A TOR yeast: 93

How did Cc1nn(C)c(C(=O)Sc2ccccc2)c1[N+](=O)[O-] do in these assays?
AGP1 TOR yeast: 110; MEP2 TOR yeast: 99; LAP4-GFP MLPCN: 129; CIT2-GFP yeast: 96; RPL19A TOR yeast: 101

How did O=C(Nc1cccc(N=Cc2cc(Br)cc(Br)c2O)c1)c1ccco1 do in these assays?
AGP1 TOR yeast: 86; MEP2 TOR yeast: 96; LAP4-GFP MLPCN: 190*; CIT2-GFP yeast: 85; RPL19A TOR yeast: 71; LAP4-GFP pick2: 146; MEP2-GFP pick2: 128; RPL19A-GFP pick2: 71; CIT2-GFP pick2: 117; AGP1 GFP CP2: 99

What do the screens show for `Cc1cccc(CN2C(=O)/C(=C\c3ccc(C(=O)NCCCN4CCN(C)CC4)cc3)Oc3ccccc32)c1`?
AGP1 TOR yeast: 82; MEP2 TOR yeast: 90; LAP4-GFP MLPCN: 164*; CIT2-GFP yeast: 71; RPL19A TOR yeast: 91; LAP4-GFP pick2: 135; MEP2-GFP pick2: 105; RPL19A-GFP pick2: 89; CIT2-GFP pick2: 102; AGP1 GFP CP2: 92
